Measured values taken from ChEMBL document CHEMBL3988442, “University of Dundee, Small-Polar-MMV Screening Library” (2021).
The campaign covered roughly 48,000 compounds. About 13,000 (27%) showed an effect of 50% or more. This is one part of the list.

These compounds were tested on Wolbachia pipientis (assay: Anti-Wolbachia Cell-Based Screen). Settings: 5 µM.
Assay type: functional
Design: scale not given: in the data most compounds retested in dose-response had high values

Row | Structure (SMILES) | Percent Effect [%]
1 | O=C(O)C(F)(F)F.O=S(=O)(c1cccs1)N1CCCn2cnc(CO)c2C1 | -6.746
2 | Cc1cc(N(C)C)nc(N2CCCC2c2ccccn2)n1 (stereo not given) | 92.86
3 | CS(=O)(=O)NCC1CCCN(C(=O)COCc2ccccc2)C1 (stereo not given) | -4.256
4 | Cc1nnc(CN2CCN(CC(O)c3cccc(F)c3)CC2)n1C (stereo not given) | 8.346
5 | CCN(Cc1ccccc1)C(=O)CN1CCCC(Cn2cncn2)C1 (stereo not given) | 3.711
6 | Cl.O=C(NCCn1nc(C2CCNC2)c2cccnc21)c1ccccn1 (stereo not given) | 108.3
7 | CCN1C[C@H]2C3(CCN(S(=O)(=O)CC)CC3)CC[C@@]2(C(=O)N(C)C)C1.O=C(O)C(F)(F)F | -7.289
8 | Cc1nc(CN(C)C2CCN(Cc3nc4ccccc4s3)C2)no1 (stereo not given) | 10.14
9 | N#Cc1ccc(CNCC(C(=O)N2CCOCC2)c2ccccc2)cc1 (stereo not given) | -11.01
10 | CN(C)C(=O)NCc1nnc2n1CCN(Cc1cccs1)C2 | -18.34
11 | Cc1noc(C)c1CC(=O)N1CCCC(Cn2ccnc2C)C1 (stereo not given) | 108.2
12 | Cc1ccc2nc(C)cc(C(=O)N3C[C@H]4CCC[C@@]4(CO)C3)c2c1 | -30.24
13 | CCOCC1C[C@@H]2OCCN(C(=O)c3ccc[nH]3)[C@H]2C1 (stereo not given in full) | -14
14 | Cc1cc(C(=O)N2CCN(C(=O)CC(C)C)[C@@H]3CS(=O)(=O)C[C@@H]32)no1 | -7.208
15 | CC1c2ncc(COCC3CCOCC3)n2CCN1S(C)(=O)=O (stereo not given) | -5.189
16 | Cc1ccc(NCc2ccco2)cc1N1CCOC1=O | -6.269
17 | Cn1cc(CCC(=O)N2CCCN(c3ncccc3C#N)CC2)cn1 | 89.9
18 | CNc1cc(C)nc(N2CCN(Cc3ccccc3)CC(O)C2)n1 (stereo not given) | 10.53
19 | CN1[C@H]2CC[C@@H]1CN(C(=O)c1sccc1S(N)(=O)=O)CC2 | -9.156
20 | CC(C)Sc1nnc(CCNC(=O)OC(C)(C)C)o1 | 12.98
21 | Cc1cc(-c2cnn(CCNC(=O)c3cnn(C)c3)c2C2CC2)on1 | 133.8
22 | Cc1ccc(S(N)(=O)=O)cc1C(=O)NC1CCCC1 | 60.38
23 | CCc1nc(CN2CCCN(C(=O)C3CCOC3)CC2)cs1 (stereo not given) | 3.952
24 | CCNC(=O)CN(CC)C(=O)c1csc(Cc2ccccc2F)n1 | 97.94
25 | Cc1noc(C)c1CN(C)C(=O)NC1CCN(C2CC2)CC1 | -39.67

Row | Structure (SMILES) | Percent Effect [%]
26 | Cc1n[nH]c(C)c1CN1CCC(c2cc(C(C)C)n[nH]2)CC1 | 7.572
27 | O=C(N1CCCO1)[C@@]12CCO[C@@H]1CCN(Cc1ccsc1)C2 | 127
28 | O=S(=O)(NCC1CCOC1)N1CCc2ccccc2C1 (stereo not given) | 0.4119
29 | O=C1CC2(CCCCC2)C(=O)N1CC(O)COCc1ccccc1F (stereo not given) | -27.41
30 | CCc1nc(CC)n(CC(=O)NCc2ccccc2C)n1 | 109.4
31 | CSCCC(=O)N1CCC(c2nnc(CN(C)CCO)n2C)CC1 | 26.9
32 | Cc1nc(N2C[C@@H](CN3CCCCC3)[C@@H](CO)C2)c2sccc2n1 | 8.907
33 | O=C(NCCc1nnc2n1CCC2)N1CCC2(CCCCC2)C1 | -5.882
34 | CN(C)CCN1CC(C(=O)NCc2cn3cccnc3n2)CC1=O (stereo not given) | -11.69
35 | Cc1cccc(Cn2c3c(ccc2=O)CCN(Cc2ccoc2)CC3)n1.O=C(O)C(F)(F)F.O=C(O)C(F)(F)F | 0.1669
36 | Cc1csc(C(C#N)C(=O)NCc2cccnc2)n1 (stereo not given) | -20.56
37 | CC(C)c1nnc(CN(C)C(c2ccc(F)cc2)c2cccnc2)o1 (stereo not given) | 1.551
38 | CC(Cc1ccc(C(F)(F)F)cc1)C(=O)N1CCCS1(=O)=O (stereo not given) | -11.51
39 | CCc1nc(Cn2ccnc2-c2nccn2C)no1 | 0.7793
40 | NC(=O)NCC(=O)N1C[C@H]2CC[C@@H]1CN(Cc1ccccc1)C2 | -2.465
41 | Cc1nn(C)c(C)c1C(=O)N1CCN(C(=O)CC2CCCCC2)CC1 | -14.94
42 | CCn1ccc(C(=O)N(C)Cc2cnn(-c3cccc(OC)c3)c2)n1 | -12.09
43 | Cn1ccnc1CN1CCN(CC(O)c2ccc(F)c(F)c2)CC1 (stereo not given) | -1.464
44 | CCc1nc(CN(C(C)=O)C2CCN(Cc3cnc(C)cn3)C2)no1 (stereo not given) | -6.946
45 | CCC1CCCCN1S(=O)(=O)c1c(N)noc1C (stereo not given) | 0.4068
46 | O=C(CC1COCCN1)NCCc1nc(Cc2ccccc2)no1 (stereo not given) | 18.61
47 | COCC(O)CN(C)C(=O)NC1CCN(S(C)(=O)=O)CC1 (stereo not given) | 12.14
48 | Cc1ccc(S(=O)(=O)N2CCCC3(CCCN3S(C)(=O)=O)C2)cc1F (stereo not given) | 98
49 | COc1cc(F)ccc1C(C(=O)O)N(C)Cc1ccon1 (stereo not given) | 19.52
50 | CCOC[C@@H]1CC[C@H]2[C@H](CCN2C(=O)c2cnccn2)O1 | 112.7
